# Columns and labels:
# Test in all cases: SPOT peptide array binding signal intensity (averaged, normalized) (arbitrary units (background-subtracted, floor 0; scale differs between SH3 domains)); higher = stronger binding of the SH3 domain to the peptide
# AgAbp1 = biological target: AgAbp1
# How it was run: (§1)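 Detection of bound protein relied on anti-GST antibody, an HRP anti-mouse secondary and luminol, with imaging and quantification in Genespotter. The bound protein was GST-fused SH3 domains from four yeast species, incubated at 10 μg/ml overnight at 4°C in TBS-based blocking buffer on cellulose membranes carrying synthetic 15-mer peptides with cysteines replaced by serines. Binding signal is normalized, background-subtracted spot intensity averaged over replicates, in arbitrary units that differ between domains.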
# AgBbc1 = biological target: AgBbc1
# How it was run: as §1
# AgBem1-D1 = biological target: AgBem1-D1
# How it was run: as §1
# AgBzz1-D1 = biological target: AgBzz1-D1
# How it was run: as §1
# AgBzz1-D2 = biological target: AgBzz1-D2
# How it was run: as §1
# AgCyk3 = biological target: AgCyk3
# How it was run: as §1
# AgFus1 = biological target: AgFus1
# How it was run: as §1
# AgHof1 = biological target: AgHof1
# How it was run: as §1
# AgHse1 = biological target: AgHse1
# How it was run: as §1
# AgLsb1 = biological target: AgLsb1
# How it was run: as §1
# AgLsb4 = biological target: AgLsb4
# How it was run: as §1
# AgMyo5 = biological target: AgMyo5
# How it was run: as §1
# AgNbp2 = biological target: AgNbp2
# How it was run: as §1
# AgRvs167 = biological target: AgRvs167
# How it was run: as §1
# AgSho1 = biological target: AgSho1
# How it was run: as §1
# AgSla1-D1-D2 = biological target: AgSla1-D1-D2
# How it was run: as §1
# AgSla1-D3 = biological target: AgSla1-D3
# How it was run: as §1
# CaAbp1-D1 = biological target: CaAbp1-D1
# How it was run: as §1
# CaAbp1-D2 = biological target: CaAbp1-D2
# How it was run: as §1
# CaBbc1 = biological target: CaBbc1
# How it was run: as §1
# CaBem1-D1 = biological target: CaBem1-D1
# How it was run: as §1
# CaBzz1-D1 = biological target: CaBzz1-D1
# How it was run: as §1
# CaBzz1-D2 = biological target: CaBzz1-D2
# How it was run: as §1
# CaCyk3 = biological target: CaCyk3
# How it was run: as §1
# CaFus1 = biological target: CaFus1
# How it was run: as §1
# CaHof1 = biological target: CaHof1
# How it was run: as §1
# CaHse1 = biological target: CaHse1
# How it was run: as §1
# CaLsb1 = biological target: CaLsb1
# How it was run: as §1
# CaLsb4 = biological target: CaLsb4
# How it was run: as §1
# CaMyo5 = biological target: CaMyo5
# How it was run: as §1
# CaNbp2 = biological target: CaNbp2
# How it was run: as §1
# CaRvs167 = biological target: CaRvs167
# How it was run: as §1
# CaRvs167-3 = biological target: CaRvs167-3
# How it was run: as §1
# CaSho1 = biological target: CaSho1
# How it was run: as §1
# CaSla1-D1-D2 = biological target: CaSla1-D1-D2
# How it was run: as §1
# CaSla1-D3 = biological target: CaSla1-D3
# How it was run: as §1
# ScAbp1 = biological target: ScAbp1
# How it was run: as §1
# ScBbc1 = biological target: ScBbc1
# How it was run: as §1
# ScBem1-D1 = biological target: ScBem1-D1
# How it was run: as §1
# ScBzz1-D1 = biological target: ScBzz1-D1
# How it was run: as §1
# ScBzz1-D2 = biological target: ScBzz1-D2
# How it was run: as §1
# ScCyk3 = biological target: ScCyk3
# How it was run: as §1
# ScFus1 = biological target: ScFus1
# How it was run: as §1
# ScHof1 = biological target: ScHof1
# How it was run: as §1
# ScHse1 = biological target: ScHse1
# How it was run: as §1
# ScLsb1 = biological target: ScLsb1
# How it was run: as §1
# ScLsb2 = biological target: ScLsb2
# How it was run: as §1
# ScLsb3 = biological target: ScLsb3
# How it was run: as §1
# ScLsb4 = biological target: ScLsb4
# How it was run: as §1
# ScMyo3 = biological target: ScMyo3
# How it was run: as §1
# ScMyo5 = biological target: ScMyo5
# How it was run: as §1
# ScNbp2 = biological target: ScNbp2
# How it was run: as §1
# ScPex13 = biological target: ScPex13
# How it was run: as §1
# ScRvs167 = biological target: ScRvs167
# How it was run: as §1
# ScSho1 = biological target: ScSho1
# How it was run: as §1
# ScSla1-D1-D2 = biological target: ScSla1-D1-D2
# How it was run: as §1
# ScSla1-D3 = biological target: ScSla1-D3
# How it was run: as §1
# SpAbp1-D1 = biological target: SpAbp1-D1
# How it was run: as §1
# SpBbc1 = biological target: SpBbc1
# How it was run: as §1
# SpBzz1-D1 = biological target: SpBzz1-D1
# How it was run: as §1
# SpBzz1-D2 = biological target: SpBzz1-D2
# How it was run: as §1
# SpCyk3 = biological target: SpCyk3
# How it was run: as §1
# SpHof1 = biological target: SpHof1
# How it was run: as §1
# SpHof1-2 = biological target: SpHof1-2
# How it was run: as §1
# SpHof1-3 = biological target: SpHof1-3
# How it was run: as §1
# SpHse1 = biological target: SpHse1
# How it was run: as §1
# SpLsb1 = biological target: SpLsb1
# How it was run: as §1
# SpLsb4 = biological target: SpLsb4
# How it was run: as §1
# SpMyo1 = biological target: SpMyo1
# How it was run: as §1
# SpNbp2 = biological target: SpNbp2
# How it was run: as §1
# SpPex13 = biological target: SpPex13
# How it was run: as §1
# SpRvs167 = biological target: SpRvs167
# How it was run: as §1
# SpSla1-D1-D2 = biological target: SpSla1-D1-D2
# How it was run: as §1
# SpSla1-D3 = biological target: SpSla1-D3
# How it was run: as §1
binder,measurement,setting,value
GKLKHIPRRPYEIER,SPOT peptide array binding signal intensity,AgAbp1,3.5
same,SPOT peptide array binding signal intensity,AgBbc1,102
same,SPOT peptide array binding signal intensity,AgBem1-D1,14
same,SPOT peptide array binding signal intensity,AgBzz1-D1,11
same,SPOT peptide array binding signal intensity,AgBzz1-D2,10.5
same,SPOT peptide array binding signal intensity,AgCyk3,1.5
same,SPOT peptide array binding signal intensity,AgFus1,10
same,SPOT peptide array binding signal intensity,AgHof1,5.5
same,SPOT peptide array binding signal intensity,AgHse1,≤ 0
same,SPOT peptide array binding signal intensity,AgLsb1,1
same,SPOT peptide array binding signal intensity,AgLsb4,12
same,SPOT peptide array binding signal intensity,AgMyo5,0.25
same,SPOT peptide array binding signal intensity,AgNbp2,≤ 0
same,SPOT peptide array binding signal intensity,AgRvs167,1.83
same,SPOT peptide array binding signal intensity,AgSho1,≤ 0
same,SPOT peptide array binding signal intensity,AgSla1-D1-D2,≤ 0
same,SPOT peptide array binding signal intensity,AgSla1-D3,0.75
same,SPOT peptide array binding signal intensity,CaAbp1-D1,129
same,SPOT peptide array binding signal intensity,CaAbp1-D2,1
same,SPOT peptide array binding signal intensity,CaBbc1,552
same,SPOT peptide array binding signal intensity,CaBem1-D1,5
same,SPOT peptide array binding signal intensity,CaBzz1-D1,116
same,SPOT peptide array binding signal intensity,CaBzz1-D2,67.5
same,SPOT peptide array binding signal intensity,CaCyk3,67.5
same,SPOT peptide array binding signal intensity,CaFus1,≤ 0
same,SPOT peptide array binding signal intensity,CaHof1,≤ 0
same,SPOT peptide array binding signal intensity,CaHse1,1.5
same,SPOT peptide array binding signal intensity,CaLsb1,≤ 0
same,SPOT peptide array binding signal intensity,CaLsb4,40
same,SPOT peptide array binding signal intensity,CaMyo5,≤ 0
same,SPOT peptide array binding signal intensity,CaNbp2,≤ 0
same,SPOT peptide array binding signal intensity,CaRvs167,2.83
same,SPOT peptide array binding signal intensity,CaRvs167-3,≤ 0
same,SPOT peptide array binding signal intensity,CaSho1,≤ 0
same,SPOT peptide array binding signal intensity,CaSla1-D1-D2,≤ 0
same,SPOT peptide array binding signal intensity,CaSla1-D3,≤ 0
same,SPOT peptide array binding signal intensity,ScAbp1,7
same,SPOT peptide array binding signal intensity,ScBbc1,55.2
same,SPOT peptide array binding signal intensity,ScBem1-D1,6
same,SPOT peptide array binding signal intensity,ScBzz1-D1,12
same,SPOT peptide array binding signal intensity,ScBzz1-D2,1
same,SPOT peptide array binding signal intensity,ScCyk3,17.5
same,SPOT peptide array binding signal intensity,ScFus1,≤ 0
same,SPOT peptide array binding signal intensity,ScHof1,≤ 0
same,SPOT peptide array binding signal intensity,ScHse1,150
same,SPOT peptide array binding signal intensity,ScLsb1,12.5
same,SPOT peptide array binding signal intensity,ScLsb2,≤ 0
same,SPOT peptide array binding signal intensity,ScLsb3,122
same,SPOT peptide array binding signal intensity,ScLsb4,5
same,SPOT peptide array binding signal intensity,ScMyo3,1.5
same,SPOT peptide array binding signal intensity,ScMyo5,0.5
same,SPOT peptide array binding signal intensity,ScNbp2,26.5
same,SPOT peptide array binding signal intensity,ScPex13,17.5
same,SPOT peptide array binding signal intensity,ScRvs167,16.7
same,SPOT peptide array binding signal intensity,ScSho1,71.5
same,SPOT peptide array binding signal intensity,ScSla1-D1-D2,12
same,SPOT peptide array binding signal intensity,ScSla1-D3,0.75
same,SPOT peptide array binding signal intensity,SpAbp1-D1,11
same,SPOT peptide array binding signal intensity,SpBbc1,1.75
same,SPOT peptide array binding signal intensity,SpBzz1-D1,240
same,SPOT peptide array binding signal intensity,SpBzz1-D2,≤ 0
same,SPOT peptide array binding signal intensity,SpCyk3,2.5
same,SPOT peptide array binding signal intensity,SpHof1,8
same,SPOT peptide array binding signal intensity,SpHof1-2,1
same,SPOT peptide array binding signal intensity,SpHof1-3,44.2
same,SPOT peptide array binding signal intensity,SpHse1,21
same,SPOT peptide array binding signal intensity,SpLsb1,12
same,SPOT peptide array binding signal intensity,SpLsb4,53.5
same,SPOT peptide array binding signal intensity,SpMyo1,0.75
same,SPOT peptide array binding signal intensity,SpNbp2,≤ 0
same,SPOT peptide array binding signal intensity,SpPex13,≤ 0
same,SPOT peptide array binding signal intensity,SpRvs167,3.17
same,SPOT peptide array binding signal intensity,SpSla1-D1-D2,≤ 0
same,SPOT peptide array binding signal intensity,SpSla1-D3,≤ 0

# Reference: the supplement of paper PMC4466140
